Consider 27 compounds from PubChem BioAssay (EPA / NIEHS).

The target in assay [1] is Bile acid receptor (Homo sapiens) (UniProt Q96RI1). Briefly: NVS_NR_hFXR_Antagonist: NovaScreen (NVS) Nuclear Receptor Binding Assay for human Farnesoid X Receptor Antagonism (FXR) (AID 2283350). An outline of the steps: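 Cell-free TR-FRET ligand-binding read-out on human FXR (NR1H4) in antagonist mode, measured 1 h after dosing. Primary screen in duplicate at 25 uM, actives retested in concentration series; signal loss scored versus DMSO.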

In assay [2] the target is PGR (gene 5241) (UniProt P06401). Briefly: NVS_NR_hPR: NovaScreen (NVS) Nuclear Receptor Binding Assay for human Progestron Receptor (PR) (AID 2283360).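 Also: active means loss of bound radioligand signal versus DMSO baseline.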 A digest of the protocol:
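T47D lysate; tritiated or iodinated radioligand; scintillation count at 18 h. DMSO = negative control/baseline. Primary: 25 uM, duplicate. Secondary: concentration series for actives.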

Assay [3] addresses Retinoic acid receptor alpha (Homo sapiens) (UniProt P10276). Briefly: NVS_NR_hRAR_Antagonist: NovaScreen (NVS) Nuclear Receptor Binding Assay for human Retinoic Acid Alpha Receptor Antagonism (RAR) (AID 2283358). An outline of the steps: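 Cell-free TR-FRET binding assay with extracted human RARalpha in antagonist mode, read 2 h after dosing. Loss of signal was fitted relative to DMSO; the primary screen used 25 uM in duplicate, with concentration series on follow-up.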

Assay [4] has as its target rat Mineralocorticoid Receptor (MR), Nr3c2 (gene 25672) (UniProt P22199). Briefly: NVS_NR_rMR: NovaScreen (NVS) Nuclear Receptor Binding Assay for rat Mineralocorticoid Receptor (MR) (AID 2283355). The protocol: NVS_NR_rMR is a biochemical, single-readout assay that uses extracted gene-proteins from Adrenalectomized rat brain supernatant in a tissue-based cell-free assay. Measurements were taken 24 hours after chemical dosing in a 96-well plate.NVS_NR_rMR is one of one assay component(s) measured or calculated from the NVS_NR_rMR assay. It is designed to make measurements of radioligand binding, a form of binding reporter, as detected with scintillation counting signals by Lysate-based radiodetection technology.Data from the assay component NVS_NR_rMR was analyzed into 1 assay endpoint. This assay endpoint, NVS_NR_rMR, was analyzed in the positive analysis fitting direction relative to DMSO as the negative control and baseline of activity. Using a type of binding reporter, loss-of-signal activity can be used to understand changes in the binding as they relate to the gene Nr3c2. Furthermore, this assay endpoint can be referred to as a primary readout, because the performed assay has only produced 1 assay endpoint. To generalize the intended target to other relatable targets, this assay endpoint is annotated to the nuclear receptor intended target family, where the subfamily is steroidal.
Binding assays used specific radioligands (tritiated, iodinated) with non-radioactive competitive displacement ligands in agonist or antagonist protocols (as indicated) and various reference compounds and inhibitors to titrate specific binding to receptors and transporters. Most enzyme assays (CYPs, kinases, phosphatases, proteases, HDACs) used recombinant protein and specific substrates (fluorescence mostly, some colorimetric and radioactive) and inhibitors, followed by a biochemical separation of substrate and product. All assays for the biochemical HTS were initially run in duplicate at a single concentration (10 uM for CYP450 assays and 25 uM for all others). […] Each assay was run with positive and negative controls, and concurrent controls on every plate. The follow-up (secondary) screen tested active chemical-pairs in concentration series, as well as a few additional assays not tested in the primary screen, some selected negative inactives, and several cases re-run in the concentration series for confirmatory purposes.

Assay [5] has as its target Estrogen receptor (Homo sapiens) (UniProt P03372). Briefly: OT_ER_ERaERa_0480: Odyssey Thera (OT) 8-hour HEK293T Protein-Complementation Assay for Estrogen Receptor-alpha/-alpha Homodimer (AID 2283351).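 Also: rise in fluorescence from reassembled reporter fragments on ERα LBD homodimer in nucleus or whole cell.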 A digest of the protocol:
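HEK293T, stable ERα LBD (aa 310-547) PCA homodimer; 8 h compound exposure; fluorescence intensity, laser scanning cytometer; positive fitting direction, DMSO baseline.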

In assay [6] the target is human Peroxisome Proliferator-activated Receptor alpha (PPARa), PPARA (gene 5465) (UniProt Q07869). Briefly: NVS_NR_hPPARa: NovaScreen (NVS) Nuclear Receptor Binding Assay for human Peroxisome Proliferator-activated Receptor alpha (PPARa) (AID 2283359).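 Also: activity means loss of TR-FRET signal versus DMSO baseline.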 An outline of the steps:
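Cell-free TR-FRET binding assay with extracted PPARα protein, read 1 h after dosing. Primary screen in duplicate at 25 uM, with actives retested in concentration series. Loss of signal versus DMSO.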

Assay [7] deals with Androgen Receptor/SRC-1 Co-activator, AR (gene 367) (UniProt P10275). Briefly: OT_AR_ARSRC1_0960: Odyssey Thera (OT) 16-hour HEK293T Protein-Complementation Assay for Androgen Receptor/SRC-1 Co-activator (AID 2283353).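 Also: actives raise the signal above DMSO so potency reflects increased AR and SRC-1 complex.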 A digest of the protocol: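 Split-Venus PCA, AR/SRC-1 fusions, stable HEK293T; 16 h compound exposure; imaged at 488 and 635 nm; N/C ratio (488 nm channel), min 400 cells/image; positive-direction fit, DMSO baseline.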
Chain of Androgen Receptor/SRC-1 Co-activator, AR (gene 367) (P10275 whole entry, looked up, the tested form may be a part): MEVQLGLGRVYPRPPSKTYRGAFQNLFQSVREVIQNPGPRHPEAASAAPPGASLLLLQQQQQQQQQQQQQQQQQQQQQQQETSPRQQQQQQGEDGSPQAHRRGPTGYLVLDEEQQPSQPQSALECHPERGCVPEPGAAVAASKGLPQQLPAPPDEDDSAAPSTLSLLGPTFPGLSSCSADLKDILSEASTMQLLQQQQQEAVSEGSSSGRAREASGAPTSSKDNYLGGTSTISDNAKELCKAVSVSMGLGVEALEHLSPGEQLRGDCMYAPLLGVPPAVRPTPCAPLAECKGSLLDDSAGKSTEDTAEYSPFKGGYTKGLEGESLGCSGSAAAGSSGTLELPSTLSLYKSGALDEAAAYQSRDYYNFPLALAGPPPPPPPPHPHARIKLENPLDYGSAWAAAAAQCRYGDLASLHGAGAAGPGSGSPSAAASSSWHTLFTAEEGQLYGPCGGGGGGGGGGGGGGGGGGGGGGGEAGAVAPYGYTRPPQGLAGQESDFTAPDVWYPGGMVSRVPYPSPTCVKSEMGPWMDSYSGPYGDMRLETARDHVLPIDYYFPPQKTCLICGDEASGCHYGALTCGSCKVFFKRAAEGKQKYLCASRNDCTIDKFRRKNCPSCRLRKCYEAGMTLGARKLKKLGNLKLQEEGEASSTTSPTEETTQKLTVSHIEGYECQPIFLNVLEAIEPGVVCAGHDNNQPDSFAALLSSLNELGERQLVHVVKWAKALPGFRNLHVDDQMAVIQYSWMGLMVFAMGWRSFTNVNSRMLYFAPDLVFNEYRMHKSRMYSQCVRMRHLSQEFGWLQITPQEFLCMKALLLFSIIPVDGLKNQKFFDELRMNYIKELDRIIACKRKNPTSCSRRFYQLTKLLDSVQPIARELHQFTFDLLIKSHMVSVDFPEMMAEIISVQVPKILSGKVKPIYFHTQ

Assay [8] shares this target. Briefly: OT_AR_ARSRC1_0480: Odyssey Thera (OT) 8-hour HEK293T Protein-Complementation Assay for Androgen Receptor/SRC-1 Co-activator (AID 2283354).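 Also: hits raise the complementation signal above DMSO so AC50 marks enhancers.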 A digest of the protocol: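 HEK293T cells stably expressing AR and SRC-1 fused to Venus YFP fragments, imaged 8 h after dosing. Complementation fluorescence scored as nuclear/cytoplasmic ratio at 488 nm in at least 400 cells per image; gain fitted versus DMSO.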

The target in assay [9] is T1, Estrogen receptor (Homo sapiens) + Estrogen receptor beta (Homo sapiens) (UniProt P03372+Q92731). Briefly: OT_ER_ERaERb_0480: Odyssey Thera (OT) 8-hour HEK293T Protein-Complementation Assay for Estrogen Receptor-alpha/-beta Heterodimer (AID 2283352). An outline of the steps:
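Increase in mean fluorescence intensity, measured by laser scanning plate cytometry, reported ER-alpha/ER-beta LBD complementation in HEK293T cells after 8 h chemical exposure. DMSO served as baseline; basal signal is low, punctate and cytoplasmic.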

In assay [10] the target is T1, Estrogen receptor (Homo sapiens) + Estrogen receptor beta (Homo sapiens). Briefly: OT_ER_ERaERb_1440: Odyssey Thera (OT) 24-hour HEK293T Protein-Complementation Assay for Estrogen Receptor-alpha/-beta Homodimer (AID 2283356).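 Also: heteromer of ER alpha and ER beta binding domains; hits raise reporter fluorescence and both agonists and antagonists give an increase.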 An outline of the steps:
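Heterodimerisation of ERα (aa 310-547) and ERβ (aa 263-489) ligand binding domains was tracked as fluorescence gain in stably transfected HEK293T cells following 24 h dosing, normalised to DMSO controls.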

“And” between values parts separate entries of the source, which are not always exact repeats. Equal values may be shown once. Results filed as inconclusive are left out. The source made the active and inactive calls. The calls were made as follows: active = hit-call score of the fitted dose curve at least 0.9, where 1 is the maximum; inconclusive = response in the unintended direction; inactive = score below 0.9.

Chain of human Peroxisome Proliferator-activated Receptor alpha (PPARa), PPARA (gene 5465) (Q07869 whole entry, looked up): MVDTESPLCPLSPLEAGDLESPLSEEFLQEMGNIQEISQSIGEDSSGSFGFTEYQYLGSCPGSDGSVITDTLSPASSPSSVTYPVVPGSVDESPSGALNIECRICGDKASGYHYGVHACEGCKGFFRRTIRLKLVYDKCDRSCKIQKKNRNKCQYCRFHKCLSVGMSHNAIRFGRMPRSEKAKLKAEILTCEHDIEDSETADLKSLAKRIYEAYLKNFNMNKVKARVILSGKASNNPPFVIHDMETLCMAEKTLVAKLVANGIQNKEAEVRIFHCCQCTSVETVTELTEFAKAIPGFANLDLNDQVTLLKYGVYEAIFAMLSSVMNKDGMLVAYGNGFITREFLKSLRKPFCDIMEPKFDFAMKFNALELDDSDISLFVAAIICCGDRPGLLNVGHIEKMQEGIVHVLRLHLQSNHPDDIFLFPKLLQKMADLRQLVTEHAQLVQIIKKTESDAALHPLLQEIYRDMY
Chain of PGR (gene 5241) (P06401 whole entry, looked up): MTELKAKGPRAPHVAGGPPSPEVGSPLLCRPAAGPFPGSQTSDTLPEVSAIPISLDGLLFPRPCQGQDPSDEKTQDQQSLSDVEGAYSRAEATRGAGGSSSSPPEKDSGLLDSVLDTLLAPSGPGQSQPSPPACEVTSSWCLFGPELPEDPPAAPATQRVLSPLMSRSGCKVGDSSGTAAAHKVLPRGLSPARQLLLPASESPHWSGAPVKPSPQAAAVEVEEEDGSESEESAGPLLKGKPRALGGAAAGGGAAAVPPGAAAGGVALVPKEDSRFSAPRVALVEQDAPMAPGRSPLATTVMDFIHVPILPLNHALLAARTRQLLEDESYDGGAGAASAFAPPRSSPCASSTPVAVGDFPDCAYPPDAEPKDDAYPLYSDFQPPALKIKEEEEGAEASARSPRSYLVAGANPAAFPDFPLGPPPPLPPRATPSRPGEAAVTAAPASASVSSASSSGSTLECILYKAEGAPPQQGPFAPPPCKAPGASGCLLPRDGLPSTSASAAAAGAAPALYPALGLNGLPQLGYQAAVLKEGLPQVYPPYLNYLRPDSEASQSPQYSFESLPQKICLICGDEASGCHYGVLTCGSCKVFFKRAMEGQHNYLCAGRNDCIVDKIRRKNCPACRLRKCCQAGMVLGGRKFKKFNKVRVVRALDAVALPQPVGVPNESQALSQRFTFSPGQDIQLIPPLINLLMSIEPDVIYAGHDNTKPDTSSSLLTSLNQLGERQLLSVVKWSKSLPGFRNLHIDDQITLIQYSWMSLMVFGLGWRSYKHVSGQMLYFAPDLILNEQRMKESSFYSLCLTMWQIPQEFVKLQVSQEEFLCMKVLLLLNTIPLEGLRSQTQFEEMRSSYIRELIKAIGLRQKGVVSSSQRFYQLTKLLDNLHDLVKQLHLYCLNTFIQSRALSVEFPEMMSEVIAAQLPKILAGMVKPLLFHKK
Chain of Retinoic acid receptor alpha (Homo sapiens) (P10276 whole entry, looked up): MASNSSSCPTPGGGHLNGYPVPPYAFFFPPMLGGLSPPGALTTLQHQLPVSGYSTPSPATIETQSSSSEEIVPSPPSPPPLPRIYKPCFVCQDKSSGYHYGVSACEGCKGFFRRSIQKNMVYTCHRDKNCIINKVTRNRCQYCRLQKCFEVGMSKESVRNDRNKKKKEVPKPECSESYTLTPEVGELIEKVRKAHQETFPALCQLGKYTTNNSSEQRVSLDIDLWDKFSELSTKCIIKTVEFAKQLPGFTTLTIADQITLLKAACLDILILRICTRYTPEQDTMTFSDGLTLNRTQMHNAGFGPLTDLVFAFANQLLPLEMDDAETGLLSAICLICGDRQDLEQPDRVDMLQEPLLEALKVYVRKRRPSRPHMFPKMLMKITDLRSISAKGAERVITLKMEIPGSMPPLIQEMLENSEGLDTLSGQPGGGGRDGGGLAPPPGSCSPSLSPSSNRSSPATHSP
Chain of rat Mineralocorticoid Receptor (MR), Nr3c2 (gene 25672) (P22199 whole entry, looked up): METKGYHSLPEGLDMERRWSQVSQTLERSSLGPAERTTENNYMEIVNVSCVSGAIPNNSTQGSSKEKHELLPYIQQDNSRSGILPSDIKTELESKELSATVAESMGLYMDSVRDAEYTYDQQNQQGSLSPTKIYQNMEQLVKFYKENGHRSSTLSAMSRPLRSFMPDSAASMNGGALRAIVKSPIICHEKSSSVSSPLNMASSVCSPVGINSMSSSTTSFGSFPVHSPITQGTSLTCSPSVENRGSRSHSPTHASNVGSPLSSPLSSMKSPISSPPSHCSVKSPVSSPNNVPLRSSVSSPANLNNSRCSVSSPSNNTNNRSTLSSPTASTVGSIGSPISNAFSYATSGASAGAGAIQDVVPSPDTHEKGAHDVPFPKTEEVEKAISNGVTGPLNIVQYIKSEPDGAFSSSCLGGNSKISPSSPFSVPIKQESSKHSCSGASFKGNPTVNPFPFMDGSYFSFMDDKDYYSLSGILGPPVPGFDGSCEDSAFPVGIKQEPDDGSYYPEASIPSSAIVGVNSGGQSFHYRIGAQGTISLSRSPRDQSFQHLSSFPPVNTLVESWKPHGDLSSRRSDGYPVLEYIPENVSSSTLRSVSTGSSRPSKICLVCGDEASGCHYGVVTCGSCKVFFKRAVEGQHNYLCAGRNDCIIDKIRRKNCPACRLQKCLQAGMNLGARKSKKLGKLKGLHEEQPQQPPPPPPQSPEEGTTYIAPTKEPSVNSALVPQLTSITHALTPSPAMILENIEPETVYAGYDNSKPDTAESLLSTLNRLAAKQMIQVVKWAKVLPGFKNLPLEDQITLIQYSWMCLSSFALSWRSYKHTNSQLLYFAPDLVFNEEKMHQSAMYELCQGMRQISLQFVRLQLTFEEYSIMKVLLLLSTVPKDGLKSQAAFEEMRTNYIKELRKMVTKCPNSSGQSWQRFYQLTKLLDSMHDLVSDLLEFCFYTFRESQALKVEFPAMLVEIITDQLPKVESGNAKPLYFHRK
T1 sequence (P03372 whole entry, looked up, the tested form may be a part): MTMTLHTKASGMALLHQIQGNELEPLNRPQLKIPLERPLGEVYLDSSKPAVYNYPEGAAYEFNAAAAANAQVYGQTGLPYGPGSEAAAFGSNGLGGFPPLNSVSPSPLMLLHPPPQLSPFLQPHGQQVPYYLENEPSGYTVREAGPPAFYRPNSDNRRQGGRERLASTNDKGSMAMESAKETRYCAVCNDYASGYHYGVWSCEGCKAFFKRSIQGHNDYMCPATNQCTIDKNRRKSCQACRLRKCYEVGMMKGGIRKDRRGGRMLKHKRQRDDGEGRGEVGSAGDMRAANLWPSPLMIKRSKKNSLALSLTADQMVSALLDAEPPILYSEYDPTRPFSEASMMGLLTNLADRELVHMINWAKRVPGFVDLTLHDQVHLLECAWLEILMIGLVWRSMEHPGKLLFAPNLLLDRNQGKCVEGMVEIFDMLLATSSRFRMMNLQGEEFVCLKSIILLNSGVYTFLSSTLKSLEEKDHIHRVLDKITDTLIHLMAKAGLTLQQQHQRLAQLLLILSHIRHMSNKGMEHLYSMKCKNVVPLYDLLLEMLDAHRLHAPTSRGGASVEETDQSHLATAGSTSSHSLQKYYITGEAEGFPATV
T1 sequence (Q92731 whole entry, looked up, the tested form may be a part): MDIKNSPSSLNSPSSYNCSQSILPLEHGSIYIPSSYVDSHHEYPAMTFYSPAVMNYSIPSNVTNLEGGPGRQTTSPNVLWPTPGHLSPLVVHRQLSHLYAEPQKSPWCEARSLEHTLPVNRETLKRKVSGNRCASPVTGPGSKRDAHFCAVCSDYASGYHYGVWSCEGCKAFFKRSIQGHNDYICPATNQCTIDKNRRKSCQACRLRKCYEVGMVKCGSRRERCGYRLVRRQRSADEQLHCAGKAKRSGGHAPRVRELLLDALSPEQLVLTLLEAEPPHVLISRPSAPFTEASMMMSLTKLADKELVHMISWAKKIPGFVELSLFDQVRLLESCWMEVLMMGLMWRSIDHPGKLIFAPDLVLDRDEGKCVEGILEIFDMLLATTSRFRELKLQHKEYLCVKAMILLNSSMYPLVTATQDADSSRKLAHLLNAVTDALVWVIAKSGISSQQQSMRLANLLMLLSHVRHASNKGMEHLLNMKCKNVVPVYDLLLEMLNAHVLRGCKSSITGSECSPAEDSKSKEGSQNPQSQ
Chain of Estrogen receptor (Homo sapiens) (P03372 whole entry, looked up, the tested form may be a part): as the sequence (P03372 whole entry, looked up, the tested form may be a part) above

On to `O=C(O)C1(c2ccc3c(c2)OC[C@H](Cc2ccc(-c4ccccc4)cc2)[C@H]3O)CCCC1`, for which the compound was called inactive in assay [1] and in assay [2]. For the compound `CCC[CH2][Sn]([Cl])([Cl])[CH2]CCC`, in assay [3], the outcome was inactive. On to `Cc1ccccc1OP(=O)(Oc1ccccc1)Oc1ccccc1`, for which, in assay [2], the call was inactive. Consider `CCOP(=O)(OCC)OC(=CCl)c1ccc(Cl)cc1Cl`, for which the result in [4] was inactive. Moreover, the half-maximal activity concentration (AC50) in assay [2] is 42.9 µM (active). Regarding `N#Cc1cccnc1`, the compound was classed as inactive in assay [5] and in assay [6].

As to `O=C(O)COc1cc(Cl)c(Cl)cc1Cl`, the compound was called inactive in [7] and in assay [8]. With `Cc1cc(C(C)(C)c2ccc(O)c(C)c2)ccc1O`, in assay [4], the compound was classed as inactive. Further, the half-maximal activity concentration (AC50) in [2] is 23.3 µM (active).

Turning to `Cc1cc(Cl)ccc1O`, the compound was called inactive in assay [6]. As for `Cc1ccccc1OP(=O)(Oc1ccccc1C)Oc1ccccc1C`, the compound was called inactive in assay [2]. As for `O=[N+]([O-])c1ccc(Nc2ccccc2)cc1`, the concentration at half-maximal activity (AC50) in [2] is 37.6 µM (active). Consider `O=c1oc2ccccc2c(O)c1C(CC(O)c1ccc(-c2ccc(Br)cc2)cc1)c1ccccc1` (configuration not stated), for which the result in assay [4] was inactive. In addition, the AC50 in assay [2] is 23.9 µM (active). Consider `CCCCCCCCCCCCc1cccc(S(=O)(=O)O)c1`, for which the half-maximal activity concentration (AC50) in [3] was 22.5 µM (active); in assay [6] it was 9.25 µM (active); in assay [2], 15.9 µM (active). Regarding `CCOC(=O)C(SP(=S)(OC)OC)c1ccccc1` (configuration not stated), the outcome in assay [2] was inactive. Regarding `OC(Cc1ccccc1Cl)(Cn1[nH]cnc1=S)C1(Cl)CC1` (configuration not stated), in assay [2], the result was inactive. For the compound `Cc1cc(Cl)ccc1OCCCC(=O)O`, the outcome in assay [7] and in assay [8] was inactive. For `Clc1cccc(Cl)c1`, the compound was classed as inactive in assay [4]. Take `Oc1cc(Cl)c(Cl)cc1Cl`: the compound was called inactive in [6].

As to `CCCCCCCCCCCCOS(=O)(=O)O`, in [6], the AC50 is 15.8 µM (active) and 8.71 µM (active). Turning to `COCCl`, the outcome in assay [7] was inactive.

Take `CC(C=O)Cc1ccc2c(c1)OCO2` (configuration not stated): the call in assay [4] was inactive. Regarding `N#CCCC(Br)(C#N)CBr` (configuration not stated), the result in assay [9] and in assay [6] was inactive. The AC50 in assay [10] was 11.8 µM (active).

`Clc1cccc(Cl)c1Cl`: the compound was called inactive in [3] and in [2].

Consider `C=CC(Cl)CCl` (configuration not stated), for which the compound was called inactive in [7] and in assay [8]. On to `C[C@]12CC[C@@H](O)C[C@@H]1CC[C@@H]1[C@@H]2CC[C@]2(C)C(=O)CC[C@@H]12`, for which the result in assay [2] was inactive. Regarding `O=C(N[C@H]1CN2CCC1CC2)c1ccc2c(c1)OCCO2`, the result in assay [7], in assay [8] and in assay [2] was inactive. Consider `CC(C)(C)c1ccccc1O`, for which the result in assay [6] was inactive. On to `O=C1C=CC(=O)c2ccccc21`, for which, in assay [2], the AC50 is 38.6 µM (active).
